Data reported in PubChem BioAssay (Tox21).
Results filed as inconclusive are left out. Active and inactive are the calls of the source. Calls follow the shape of the dose curve; as a rule, active = well fitted curve in the direction sought with a large enough effect in the repeat runs; inconclusive = weak or mixed curves; inactive = no such curve, though single readings can be large; an effect the other way counts as inactive or inconclusive.

Legend:
[1] = qHTS RealTime-Glo MT Cell Viability Assay in HEK293 cells - 16 hour (AID 1224872); also: top concentration of the series differs between compounds; nearly all actives have a fitted effect of over 50% in size
Procedure, shortened: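 Viability tracked continuously by luminescence as live cells reduce a prosubstrate for NanoLuc; HEK293 cells preincubated 5 h, compound-treated at 37 C, and read at 0, 8, 16, 24, 32 and 40 h.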

[2] = qHTS RealTime-Glo MT Cell Viability Assay in HepG2 cells - 8 hour (AID 1224873); also: nearly all actives have a fitted effect of over 55% in size
Procedure, shortened: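 HepG2 cells mixed with RealTime-Glo MT reagents (NanoLuc plus cell-permeant prosubstrate) were seeded at 600 cells/well, incubated 5 h at 37 C/5% CO2, then pinned with compounds in DMSO; nonlytic luminescence tracked viability during 40 h treatment.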

[3] = qHTS RealTime-Glo MT Cell Viability Assay in HEK293 cells - 40 hour (AID 1224874); settings: RealTime-Glo luminescence; max response: active compounds read low; also: nearly all actives have a fitted effect of over 50% in size
Procedure, shortened: (§1)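 Measured as luminescence from the same continuously cultured HEK293 wells at successive time points (0, 8, 16, 24, 32, 40 h) after compound addition. Reagent present from seeding; dosing at 5 h; incubation 37 C.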

[4] = A CellTox Green Cytotoxicity Assay to monitor cytotoxicity in HEK293 cells - 24 hour (AID 1224875); also: nearly all actives have a fitted effect of over 45% in size; also: potency is read from the fitted curve at half-maximal effect
Procedure, shortened: (§2)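 Homogeneous no-lysis format: HEK293 cell suspension mixed with CellTox Green reagent, seeded, incubated 5 h at 37 C/5% CO2, then dosed by pintool with compound in DMSO.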

[5] = A CellTox Green Cytotoxicity Assay to monitor cytotoxicity in HepG2 cells - 16 hour (AID 1224876); also: nearly all actives have a fitted effect of over 45% in size
Procedure, shortened: (§3)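 Fluorescent DNA-binding dye, 600 HepG2 cells/well, 5 h preincubation then compound in DMSO; same plates read at 0–40 h, 37 C.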

[6] = A CellTox Green Cytotoxicity Assay to monitor cytotoxicity in HepG2 cells - 24 hour (AID 1224878); also: nearly all actives have a fitted effect of over 45% in size
Procedure, shortened: as §3

[7] = A CellTox Green Cytotoxicity Assay to monitor cytotoxicity in HepG2 cells - 40 hour (AID 1224879); also: nearly all actives have a fitted effect of over 40% in size
Procedure, shortened: as §3

[8] = qHTS RealTime-Glo MT Cell Viability Assay in HEK293 cells - 0 hour (AID 1224880); also: top concentration of the series differs between compounds; nearly all actives have a fitted effect of over 45% in size
Procedure, shortened: as §1

[9] = A CellTox Green Cytotoxicity Assay to monitor cytotoxicity in HEK293 cells - 32 hour (AID 1224881); also: nearly all actives have a fitted effect of over 40% in size; also: potency is read from the fitted curve at half-maximal effect
Procedure, shortened: as §2

[10] = qHTS RealTime-Glo MT Cell Viability Assay in HepG2 cells - 32 hour (AID 1224877); also: nearly all actives have a fitted effect of over 55% in size
Procedure, shortened: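 Viability was tracked continuously by NanoLuc luminescence from prosubstrate reduced by living HepG2 cells, at successive time points over 40 h of compound exposure. Cells with reagent were preincubated 5 h at 37 °C before compound addition.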
% is scaled to controls: 0 for no effect and ±100 for the full control effect.

CC(C(=O)O)c1ccc(C(=O)c2ccccc2)s1 (configuration not stated)
inactive: Potency [1] | Potency [2] | max response [3] 4.65% | Potency [4] | Potency [5] | Potency [6] | Potency [7] | Potency [8] | Potency [9]

C=CC(=O)OCCOC(=O)CCC(=O)O
inactive: Potency [1] | Potency [2] | max response [3] 19.5% | Potency [4] | Potency [5] | Potency [10] | Potency [6] | Potency [9]

Cc1occc1S
inactive: Potency [1] | Potency [2] | max response [3] 3.01% | Potency [4] | Potency [10] | Potency [6] | Potency [7] | Potency [8] | Potency [9]

O=c1c2ccccc2nnn1CCl
inactive: Potency [1] | Potency [2] | max response [3] 10.3% | Potency [4] | Potency [5] | Potency [6] | Potency [7] | Potency [8] | Potency [9]

O=S1(=O)N=C(O)c2ccccc21
inactive: Potency [1] | Potency [2] | max response [3] 2.61% | Potency [4] | Potency [5] | Potency [10] | Potency [6] | Potency [9]

CCN1CCC[C@H]1CNC(=O)c1c(OC)ccc(Br)c1OC
inactive: Potency [1] | Potency [2] | max response [3] 12.2% | Potency [4] | Potency [10] | Potency [6] | Potency [7] | Potency [8] | Potency [9]

Oc1ccc(C(O)CNCCCCCCNCC(O)c2ccc(O)c(O)c2)cc1O (configuration not stated)
inactive: Potency [1] | Potency [2] | max response [3] 1.45% | Potency [4] | Potency [5] | Potency [6] | Potency [7] | Potency [8] | Potency [9]

O=C(Cl)c1ccc([N+](=O)[O-])cc1
inactive: Potency [1] | Potency [2] | max response [3] 7.36% | Potency [4] | Potency [10] | Potency [6] | Potency [7] | Potency [8] | Potency [9]

O=c1[nH]cnc2ccccc12
inactive: Potency [1] | Potency [2] | max response [3] -7.9% | Potency [4] | Potency [10] | Potency [6] | Potency [7] | Potency [8] | Potency [9]

CCCC(=O)OCC
inactive: Potency [1] | Potency [2] | max response [3] 20% | Potency [4] | Potency [5] | Potency [6] | Potency [7] | Potency [8] | Potency [9]

N#CCCNCCC#N
inactive: Potency [1] | Potency [2] | max response [3] 6.76% | Potency [4] | Potency [5] | Potency [6] | Potency [8] | Potency [9]

Cc1ccc(C(N)=O)cc1N
inactive: Potency [1] | Potency [2] | max response [3] 10% | Potency [4] | Potency [10] | Potency [6] | Potency [7] | Potency [9]

CCCCCCCCCC(=O)OCC
inactive: Potency [1] | Potency [2] | max response [3] -6.56% | Potency [4] | Potency [5] | Potency [6] | Potency [7] | Potency [8] | Potency [9]

NCCCOCCOCCOCCCN
inactive: Potency [1] | Potency [2] | max response [3] -18% | Potency [4] | Potency [10] | Potency [6] | Potency [7] | Potency [8] | Potency [9]

CCCCCCCCN(C)C
inactive: Potency [1] | Potency [2] | max response [3] 16% | Potency [4] | Potency [10] | Potency [6] | Potency [7] | Potency [9]

CC(C)CCCC(C)CCO (configuration not stated)
inactive: Potency [1] | Potency [2] | max response [3] 14.4% | Potency [4] | Potency [10] | Potency [7] | Potency [8] | Potency [9]

CCCC[C@H]1CN(CC2CCOCC2)C(=O)OC12CCN(C1(C)CCN(C(=O)c3c(C)ncnc3C)CC1)CC2
inactive: Potency [1] | Potency [2] | max response [3] 0.654% | Potency [4] | Potency [10] | Potency [8] | Potency [9]

COc1cc(C(C)(C)C)c(O)c(C(C)(C)C)c1
inactive: Potency [1] | Potency [2] | max response [3] 1.44% | Potency [10] | Potency [8]
active: Potency [4] 43.6 µM | Potency [9] 43.6 µM
